Assay results published in PubChem BioAssay (NCI).
Compounds without any hit were thinned out: in the full panel of roughly 83,000, 20% have a hit.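 Cell lines were cultured in 96-well plates, exposed to a single compound concentration, and assessed for percent growth 48 hours later.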 Values without a mark were called inactive. The source made the active and inactive calls.

tested on: HOP-92 NSCLC; experiment: NCI-60 one-dose screen, 48 h (100 = growth as untreated, 0 = no growth, -100 = all killed); settings: 10 µM unless noted
Method: Growth inhibition of the HOP-92 human Non-Small Cell Lung tumor cell line is measured as a screen for anti-cancer activity. Cells are grown in 96 well plates and exposed to the test compound for 48 hours. Compounds are tested at a single concentration, which is 10^-5 M for most compounds. The reported endpoint is percent growth (GI% or GIPRCNT), where numbers from 0 - 100% represent growth inhibition, and numbers from -100% - 0 represent cell death. For example, a value of 40 represents 60% growth inhibition. A value of 0 means no net growth occurred over the course of the experiment. A value of -40 indicates 40% of cells at the beginning of the experiment died by the end of the experiment. A value of -100 means all cells are dead at the end of the experiment.
NCI-60 Human Tumor Cell Lines Screen was performed using the standard one-dose NCI protocol, which is described in more detail at https://dtp.cancer.gov/discovery_development/nci-60/default.htm.
Compounds with GIPRCNT values below 10 were considered active. Activity score was based on GIPRCNT using the following formula: […]
Score is 0 for GIPRCNT values of 100 or above, 50 for GIPRCNT values of 0, and 100 for GIPRCNT values of -100.

SMILES	growth
Cc1cc(C(=O)NN)c(C#N)c(=O)[nH]1	87.2%
CC(=O)[C@@]1(O)CC[C@H]2[C@@H]3CC[C@@H]4CC(=O)CC[C@]4(C)[C@H]3[C@@H](O)C[C@@]21C	84.3%
CCOS(=O)(=O)c1ccc([N+](=O)[O-])cc1	99.4%
Cc1ccccc1NC(=O)Oc1ccc(Cl)cc1C(=O)c1ccccc1	83.9%
CC(=O)c1cccs1	90.8%
O=S(Cc1ccccc1)/C(=C/NC(=S)Nc1ccccc1)c1ccccc1 (stereo not given)	101%
C=C(C)[C@@H]1CC[C@]2(CO)CC[C@]3(C)[C@H](CC[C@@H]4[C@@]5(C)CC[C@H](O)C(C)(C)[C@@H]5CC[C@]43C)[C@@H]12	36.4%
C=CCOc1ccc(Cl)cc1Cl	77.3%
NC(CCl)=NCC12CC3CC(CC(C3)C1)C2	-37.6% (active)
Nc1cccc2cccc(O)c12	83.8%
CCCC1OC(c2ccco2)OCC1CC (stereo not given)	105%
Cc1ccc(C)c(CCO)c1	68.3%
CCCc1cccc(CCC)c1NC(=O)Nc1cc(Cl)cc(Cl)c1	98.8%
Cc1[nH]c(=S)[nH]c(=O)c1C	125%
NNC(=O)c1ccccc1N	86.4%
CCC1CCC(C)NC1 (stereo not given)	87.3%
O=C(CCl)Oc1ccc([N+](=O)[O-])cc1	78.5%
O=C(NCCc1ccccc1)/C(=C\c1ccc(Cl)cc1Cl)NC(=O)c1ccccc1	80.5%
O=C(O)Cc1ccccn1	99.1%
CCOC(=O)N[C@H]1CCc2cc(OC)c(OC)c(OC)c2-c2ccc(SC)c(=O)cc21	29.4%

SMILES	growth
CCOC(=N)CC(=O)Nc1cccc(C)c1Cl	89.1%
CC1CC2C3CCC4=CC(=O)CCC4(C)C3CCC2(C)C1(O)C(=O)CO (stereo not given)	100%
O=C(c1ccccc1)c1ccc(-c2ccc(O)cc2)cc1	71.7%
C1Cc2onc(-c3noc4c3CCC4)c2C1	108%
BrCc1cccc(C[P+](c2ccccc2)(c2ccccc2)c2ccccc2)c1	32%
Clc1cccc(Cl)c1C1CSc2ccccc2N=C1c1ccccc1 (stereo not given)	75.4%
C/C(O)=C(/C=N\C(=S)Nc1ccc(S(=O)(=O)Nc2nccs2)cc1)C(=O)Nc1ccccc1C	87.5%
CC(=O)NC(O)C(Cl)Cl (stereo not given)	94.9%
COc1cc(C(=O)N2CCN(c3ccccc3)CC2)c2ccccc2n1	62.3%
CN=S(=O)(OCCCCCOS(=O)(=NC)c1ccc(C)cc1)c1ccc(C)cc1 (stereo not given)	59.2%
CCC12OC(COc3ccccc3)CN1CCN2c1ccccc1 (stereo not given)	96.9% [100 µM]
CC(=O)OCC1CCC(COC(C)=O)CC1 (stereo not given)	125%
Cc1cc2c3ccc(C)[n+](C)c3ccc2n1C	44.4%
O=Cc1c(O)c2ccccc2[nH]c1=O	110%
Nc1cc(N)ncn1	96%
ON1CCCC1	92.4%
Cc1cc(Nc2ccc3c(c2)OCO3)c2cc3c(cc2n1)OCO3	10.4%
CCN(Cc1ccc(Cl)c(Cl)c1)c1ccc2nc(N)nc(N)c2c1C	-90.9% (active)
CCCCCCCCCCCCSC1=C(Cl)C(=O)C(OC)=C(OC)C1=O	57.9%
CC(=O)NC(CCc1ccc(Cl)c(Cl)c1)c1cccc(O)c(=O)c1 (stereo not given)	4.89% (active)
